Shown are actives, neighbours in structure and some others; about 6.4% of the full set was active somewhere.
KinaseGlo FLuc: blocks Kinase-Glo luciferase, a counter-screen artifact; Kinase-Glo luciferase, ATP luminescence, 8 min; Potency, µM (doses to about 38.3 µM), for inactives: at the highest dose activity change, negative = inhibition, hits mostly inhibitors; actives 0.28% (n = 200,000); also: nearly all actives have a fitted effect of over 60% in size
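Recombinant Kinase-Glo luciferase, 10 uM ATP (linear range), luciferin; imidazole pH 7.2 / KCl / MgCl2 / Tween / BSA buffer; 8 min RT; luminescence.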
VP16 counter: Gal4-VP16 reporter inhibition counter-screen | Drosophila S2 Gal4-VP16 UAS-luciferase, luminescence, 20 h | Potency, µM (titrated, usually from 53.6 µM), for inactives: top-dose activity, negative = inhibition, actives largely listed as inhibitors | actives 3.5% (n = 310,000);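 also: Gal4-VP16 expression switched on by copper sulfate through the metallothionein promoter; nearly all actives have a fitted effect of over 50% in size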
RORgamma inh: blocks mouse ROR gamma transcriptional activity. P51450. Drosophila S2 Gal4-RORgamma UAS-luciferase reporter, 20 h. Potency, µM (doses to about 53.6 µM), for inactives: at the highest dose activity change, negative = inhibition, hits mostly inhibitors. actives 5.4% (n = 310,000); also: nearly all actives have a fitted effect of over 60% in size
Target sequence (P51450 whole entry, looked up, the tested form may be a part): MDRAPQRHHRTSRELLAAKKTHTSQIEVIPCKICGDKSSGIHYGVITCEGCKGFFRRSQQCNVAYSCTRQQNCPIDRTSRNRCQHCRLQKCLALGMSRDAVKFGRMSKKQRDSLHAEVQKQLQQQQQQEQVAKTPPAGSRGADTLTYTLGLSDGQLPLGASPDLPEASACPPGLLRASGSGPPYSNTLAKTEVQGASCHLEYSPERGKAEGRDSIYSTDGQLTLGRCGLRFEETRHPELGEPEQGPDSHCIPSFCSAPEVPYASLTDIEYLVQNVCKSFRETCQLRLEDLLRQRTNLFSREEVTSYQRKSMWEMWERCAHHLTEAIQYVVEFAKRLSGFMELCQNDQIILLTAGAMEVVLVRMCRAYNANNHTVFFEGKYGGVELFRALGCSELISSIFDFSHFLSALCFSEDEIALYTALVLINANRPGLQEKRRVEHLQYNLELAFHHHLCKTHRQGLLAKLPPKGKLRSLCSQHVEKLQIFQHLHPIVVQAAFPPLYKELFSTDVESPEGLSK
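Schneider cells (Drosophila), stable Gal4 DBD–ROR gamma + UAS-luc; 1 hr cmpd preincubation; Cu2+ induction 700 uM final; 20 hr ambient; luminescence.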
An asterisk follows results filed as active; ! = not confirmed by another sample; [ ] = another dose, or the depositor's remark. Calls follow the shape of the dose curve; as a rule, active = well fitted curve in the direction sought with a large enough effect; inconclusive = small, poorly fitted or top-dose-only effect, or another doubt; inactive = no such curve, though single readings can be large; an effect the other way counts as inactive or inconclusive. % is scaled to controls: 0 for no effect and ±100 for the full control effect; potency is read from the fitted curve at half-maximal effect.

`O=C(NCc1ccco1)C(=S)N1CCCC1` gave KinaseGlo FLuc 4%, VP16 counter 2% and RORgamma inh -22%.
For O=C(NCc1ccccc1)c1cccc(COc2cccc(Cl)c2)c1 the results were KinaseGlo FLuc -2%, VP16 counter 3% and RORgamma inh 43%.
CN(Cc1ccccc1)C(=S)Nc1ccc2nc3n(c(=O)c2c1)CCCCC3 was read as KinaseGlo FLuc 1%, VP16 counter 17% and RORgamma inh 30%.
`C[C@H](N)C(=O)N[C@@H](CO)C(=O)N[C@H](C(=O)N[C@H](C(=O)N[C@H](C(=O)N[C@@H](CC(N)=O)C(=O)N[C@@H](Cc1ccc(O)cc1)C(=O)N[C@H](C(=O)O)[C@@H](C)O)[C@@H](C)O)[C@@H](C)O)[C@@H](C)O` gave VP16 counter 3% and RORgamma inh 2%.
Screening O=C(CCNc1ccc(F)cc1)c1cccc([N+](=O)[O-])c1 returned KinaseGlo FLuc 10%, VP16 counter inconclusive and RORgamma inh 13µM*.
Screening CC(C)C(=O)NCC(c1ccc2c(c1)OCO2)N1CCOCC1 (centres undefined) returned VP16 counter -2% and RORgamma inh -2%.
Screening N#Cc1ccc(C(CC(=O)O)N2Cc3ccccc3C2=O)cc1 (centres undefined) returned VP16 counter -1% and RORgamma inh 10%.
`COc1cccc(NS(=O)(=O)c2ccc3c(c2)N(C(C)=O)CCO3)c1` gave VP16 counter -4% and RORgamma inh 31%.
Screening CN(C)c1cc[n+](CC(=O)Nc2ccc(OC(F)F)cc2)cc1 returned VP16 counter 5% and RORgamma inh 11%.
Screening Oc1ccc(Br)cc1Cn1nnc2ccccc21 returned VP16 counter 0% and RORgamma inh 36%.
`COC(=O)c1sc(NC(=O)c2ccco2)nc1C` gave KinaseGlo FLuc inconclusive, VP16 counter -12% and RORgamma inh 31%.
Screening CC(C)c1ccc(-c2csc3ncnc(N4CCN(C)CC4)c23)cc1 returned VP16 counter -13% and RORgamma inh -15%.
`NC(=O)C1CCN(CC(=O)Nc2ccccc2N2CCOCC2)CC1` gave VP16 counter -10% and RORgamma inh -9%.
Cc1cc(C)n(-c2nc(NC(C)(C)C)nc(NC(C)(C)C)n2)n1 was read as KinaseGlo FLuc -2%, VP16 counter inconclusive and RORgamma inh 2µM*.
CC(CCC(=O)O)C1CCC2C3CC[C@@H]4CCCC[C@@]4(C)C3CC[C@@]12C (some centres undefined) was read as KinaseGlo FLuc 1%, VP16 counter -12% and RORgamma inh -3%.
`COC(=O)c1ccc(Nc2ncnc3c2cnn3-c2cccc(C)c2)cc1` gave VP16 counter 0% and RORgamma inh 10%.
`O=C(N/N=C/c1ccc(O)cc1O)/C(=C/c1ccccc1)CCO` gave KinaseGlo FLuc 3%, VP16 counter inconclusive and RORgamma inh 11µM*.
For Cc1ccc(S(=O)(=O)NCc2ccncc2)cc1C the results were KinaseGlo FLuc -3%, VP16 counter 4µM* and RORgamma inh 11µM*.
Cc1ccc(OCC(=O)NC(=S)Nc2cccc(C)n2)cc1 was read as KinaseGlo FLuc 0%, VP16 counter 2% and RORgamma inh -43%.
O=c1cc(O)c2c(=O)n(-c3ccccc3)c3c(c2o1)CCCCCC3 was read as KinaseGlo FLuc -2%, VP16 counter -7% and RORgamma inh -20%.
`Cc1ccc(CNS(=O)(=O)c2c(C(=O)N3CCCCCC3)c(C)n(C)c2C)cc1` gave VP16 counter -6% and RORgamma inh -13%.
`O=C(CCc1ccccc1)Nc1cc(C(F)(F)F)ccc1Cl` gave KinaseGlo FLuc -4%, VP16 counter 3% and RORgamma inh inconclusive.
For COc1ccccc1N1CCN(Cc2ccc(O)c3ncccc23)CC1 the results were KinaseGlo FLuc -4%, VP16 counter inconclusive and RORgamma inh 0.5µM*.
For N#C/C(=C\c1cccc([N+](=O)[O-])c1)C(=O)NCc1cccnc1 the results were KinaseGlo FLuc 4%, VP16 counter inconclusive and RORgamma inh inconclusive.
O=C(CNC(=O)c1ccccc1F)c1ccccc1 was read as VP16 counter inconclusive and RORgamma inh 11µM*.
O=C(Nc1ccccc1Cl)c1ccc([N+](=O)[O-])o1 was read as VP16 counter 16µM* and RORgamma inh 10µM*.
For Cc1cccc(Cl)c1NC(=S)NN the results were VP16 counter inconclusive and RORgamma inh 5µM*.
`CCn1c(C(C)NC(=O)c2ccc(Cl)cc2)n[nH]c1=S` (centres undefined) gave KinaseGlo FLuc 0%, VP16 counter -3%[10 µM] and RORgamma inh 7.1µM*.
Screening N#C/C(=C\c1ccc(O)c(O)c1)C(=O)NCCCc1ccccc1 returned KinaseGlo FLuc 2%, VP16 counter 11µM* and RORgamma inh 22µM*!.
Screening CC(C)COc1ccc(Cc2cnc(N)nc2N)cc1 returned KinaseGlo FLuc -1%, VP16 counter 0% and RORgamma inh -4%.
Screening C/C(=N/NC(=O)c1sc(=S)n(C)c1C)c1ccccc1 returned VP16 counter inconclusive and RORgamma inh -52%.
`O=C(NNC(=S)Nc1ccccc1Cl)C1CC1` gave KinaseGlo FLuc 3%, VP16 counter inconclusive and RORgamma inh 11µM*.
O=C(NNC(=S)NCC1CCCO1)c1cc(Br)ccc1Cl (centres undefined) was read as VP16 counter 20µM* and RORgamma inh 3.2µM*.
`O=C(CSc1nnnn1-c1cccc(Cl)c1)Nc1ccc2c(c1)CCC2` gave VP16 counter 8.9µM* and RORgamma inh inconclusive.
Screening CCCCn1c(N)c(N(CC)C(=O)CCNC(=O)NC23CC4CC(CC(C4)C2)C3)c(=O)[nH]c1=O returned VP16 counter -11% and RORgamma inh 23%.
For COc1ccc(OC)c(CCNC(=O)C(C)n2nc(C)c3c(C)n(-c4ccc(C)cc4)nc3c2=O)c1 (centres undefined) the results were VP16 counter -11% and RORgamma inh inconclusive.
`COc1ccc(N2C(=O)CC(Sc3nnc(-c4ccccc4)o3)C2=O)cc1` (centres undefined) gave KinaseGlo FLuc 15%, VP16 counter inconclusive and RORgamma inh 5.6µM*.
For COc1ccccc1-c1nccc(NCc2cccs2)n1 the results were VP16 counter -13% and RORgamma inh -2%.
CCCCn1c(=O)[nH]c(=O)c2c1nc(-c1ccccn1)n2CC was read as VP16 counter -4% and RORgamma inh -10%.
For O=C(N/N=C/c1ccco1)c1cc(C2CC2)nc2ccccc12 the results were KinaseGlo FLuc 2%, VP16 counter 6% and RORgamma inh -43%.
COc1ccc(S(=O)(=O)N2CCOC2CNC(=O)C(=O)NCc2ccco2)cc1OC (centres undefined) was read as VP16 counter 8% and RORgamma inh 2%.
O=C(Nc1nc2ccccc2[nH]1)c1ccccc1F was read as KinaseGlo FLuc 2µM*, VP16 counter 1.8µM* and RORgamma inh 0.71µM*.

Assay outcomes (PubChem BioAssay)
